Data reported in PubChem BioAssay AID1490 (National Center for Advancing Translational Sciences (NCATS), 2009).
Screen size: about 310,000 compounds; about 11,000 (3.5%) were called active. Not shown: some 4% with an inconclusive outcome. The list comes from a sample in which actives are over-represented; it also holds similar structures and randomly drawn compounds. Unmarked numbers belong to inactive results. Calls come from the whole dose curve; as a rule, active = well fitted inhibition curve with a large enough effect; inconclusive = small, poorly fitted or top-dose-only effect, or another doubt; inactive = no such curve, though single readings can be large or run the other way.

The compounds below were run against 4'-phosphopantetheinyl transferase ffp (Bacillus subtilis) (UniProt Q9F4F7) (assay: qHTS Assay for Inhibitors of Bacillus subtilis Sfp phosphopantetheinyl transferase (PPTase)). Conditions: Biochemical Sfp PPTase activity.
Procedure, shortened: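 Buffer: 50 mM Hepes-Na pH 7.6, 10 mM MgCl2, 0.01% Nonidet P-40, 0.01% BSA. Enzyme 15 nM, pre-exposed to compound 15 min; substrates then added and fluorescence change tracked over 30 min.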
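Note: the enzyme is Sfp with the accession as filed and its product quenches rhodamine fluorescence.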
Potency is the fitted concentration of half-maximal effect.
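Throughout, for largest response in the series, negative = inhibition: 0% = enzyme reaction without inhibitor and -100% = no enzyme wells.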

SMILES | Potency | largest response in the series, negative = inhibition
CCOC(=O)c1cccc(NS(=O)(=O)c2c(C(=O)N3CCCCCC3)c(C)n(C)c2C)c1 | – | 2.36%
Cc1cc(-c2n[nH]c(=S)n2/N=C/c2ccco2)n[nH]1 | 79.4 µM (active) | –
CCc1cccc(NC(=O)CCCN2C(=O)C(c3ccccc3)Oc3cccnc32)c1 (configuration not stated) | – | 11.6%
Cc1oc2c(F)c(F)c(F)c(F)c2c1S(=O)(=O)Nc1cccc(C(F)(F)F)c1 | – | 11.3%
COc1ccc(NC(=O)CSc2nnc(-c3cccs3)n2Cc2ccco2)cc1OC | 22.4 µM (active) | –
CCC(C)NC(=O)c1ccccc1NC(=O)c1ccccc1N(C)S(C)(=O)=O (configuration not stated) | – | 17.5%
O=C(Nc1cccc([N+](=O)[O-])c1)Nc1ccc(Cl)cn1 | – | 13.8%
Cc1cc(=O)oc2c3c(cc(OCC(=O)NCCC(=O)N[C@@H](C)C(=O)O)c12)OC(C)(C)CC3 | – | 2.46%
COc1ccc(/C=C(\C#N)c2c[nH]c3ccccc23)cc1 | – | 10.3%
O=C(Cc1cccs1)Nc1cccc(-c2nc3ccccc3[nH]2)c1 | – | 9.29%
O=C(Nc1cccnc1)c1cc(Cl)ccc1Cl | – | 16.1%
Clc1cccc(CN2COc3c(cc(Cl)c4cccnc34)C2)c1 | – | -2.55%
CCN(CC(=O)NCc1cccs1)C(=O)c1cccc(S(=O)(=O)Nc2ccccc2OC)c1 | – | 9.95%
O=C(Oc1ccc(Br)cc1C(=S)N1CCOCC1)c1cccc([N+](=O)[O-])c1 | 50.1 µM (active) | –
O=C(O)C1CC=CCC1C(=O)Nc1ccccc1C(=O)N1CCN(c2ccccc2)CC1 (configuration not stated) | – | 22.9%
O=[N+]([O-])c1ccc(N(CCO)Cc2ccccc2)c([N+](=O)[O-])c1 | – | 3.62%
CC(C)C(C)NC(=O)COc1nc2ccccc2nc1N(C)C1CCCCC1 (configuration not stated) | – | -0.152%
Cc1ccc2c(c1)N(CC(=O)N1CCCC(C)C1)C(=O)CO2 (configuration not stated) | – | 5.13%
COCCNC(=O)c1ccc(Cn2c(SCC(=O)NCC3CCCO3)nc3ccc(Br)cc3c2=O)cc1 (configuration not stated) | – | -12.8%
N#CCc1ccc(NC(=O)c2ccccc2C(=O)Nc2ccc(CC#N)cc2)cc1 | – | 5.96%
Cc1cccc(N2C(=O)c3ccc(C(=O)Nc4cccc(C(=O)O)c4)cc3C2=O)c1 | – | 8.86%
CCOc1ccc(S(=O)(=O)Nc2ccc(OC)nc2)cc1 | – | 11.7%
O=c1/c(=C/c2ccc(CNS(=O)(=O)c3ccccc3)o2)sc2n1CCN=2 | 50.1 µM (active) | –
OCCNc1nc(Nc2ccc(Cl)c(Cl)c2)nc2ccccc12 | 79.4 µM (active) | –
CC(C)NC(=O)c1ccc(Cl)cc1Cl | – | 26.8%

SMILES | Potency | largest response in the series, negative = inhibition
CCOC(=O)CSc1nnc(-c2ccco2)n1C | – | -9.26%
CCn1c(-c2ccoc2C)n[nH]c1=S | – | 11.6%
CCOc1ccc2nc(SC(CC)C(=O)Nc3cc(C)on3)sc2c1 (configuration not stated) | – | 9.59%
CCCC(=O)n1nc(-c2ccccc2)nc1N | – | -3.09%
CCc1ccc(OCC(=O)NCC(c2ccc(Cl)cc2)N2CCCCC2)cc1 (configuration not stated) | – | -3.22%
C=CCn1c(C)cc(C2=NNC(=NCC)SC2)c1C | 56.2 µM (active) | –
CC(C)Sc1ncnc2c1cnn2-c1ccccc1 | – | -5.09%
CC(C)(C)NC(=O)C(c1ccc(Cl)cc1)N(CCO)C(=O)c1snc(C(N)=O)c1N (configuration not stated) | – | 3.24%
NC(=O)c1c(NC(=O)CSc2nnc(-c3ccco3)n2N)sc2c1CCCC2 | 5.62 µM (active) | –
Cc1cc(C)c(S(=O)(=O)N(C)CC(=O)NCC2CCCO2)c(C)c1 (configuration not stated) | – | 16.6%
COc1cccc(-n2c(=S)sc3c(=O)n(-c4ccccc4OC)c(SCC4OCCO4)nc32)c1 | – | -1.29%
CCn1c(CC(=O)Nc2ccccc2C)nnc1SCC(=O)NC1=NCCS1 | – | 7.23%
COc1ccc(CCNC(=O)c2nnc(CS(=O)(=O)c3ccccc3)o2)cc1OC | – | 9.29%
COc1ccccc1C(=O)N/C(=C/c1ccco1)C(=O)Nc1ccc(C(=O)O)cc1 | 50.1 µM (active) | –
CCCc1cc(-c2n[nH]c(=S)n2CC)c2ccccc2n1 | – | -1.53%
COc1ccc(N2C(=O)CC(N3CCC(C(N)=O)CC3)C2=O)cc1 (configuration not stated) | – | -13.3%
COc1ccc(C(=O)n2nc(C)c(Br)c2C)cc1OC | – | 16.8%
COc1cc(/C=C2/C(=O)ON=C2C)ccc1OCc1cccc(F)c1 | – | -29.4%
CCOc1ccc(CN2CCN(CCCc3ccccc3)C(CCO)C2)cc1 (configuration not stated) | – | 7.43%
CC(=O)OC(COc1ccc(F)cc1)Cn1cnc2ccccc21 (configuration not stated) | – | -2.66%
O=C(c1ccc(Cl)c(S(=O)(=O)N2CCCCC2)c1)N1CCCCCC1 | – | 16.4%
C[C@]12CC[C@@H]3c4ccc(O)cc4C[C@@H](CCCCCCCCCS(=O)CCCC(F)(F)C(F)(F)F)C3[C@@H]1CC[C@@H]2O (some centres not stated) | – | -0.311%
COc1ccc(/C=C/c2c(-c3cccc(C)c3)oc3ccc(-c4ccc5c(c4)OCO5)cc23)cc1 | – | 1.24%
CN(C)S(=O)(=O)c1cccc(-c2nn(-c3ccccc3)cc2/C=C2\SC(=S)N(CC(=O)O)C2=O)c1 | 56.2 µM (active) | –
Cc1cccc(Oc2c([N+](=O)[O-])c(=O)n(C)c3ccccc23)c1 | 6.31 µM (active) | –

SMILES | Potency | largest response in the series, negative = inhibition
CCCOc1ccc(/C(O)=C2/C(=O)C(=O)N(CCN(C)C)C2c2ccc(OC)c(OC)c2)cc1 (configuration not stated) | 79.4 µM (active) | –
Cc1ccc(C(=O)Oc2ccc(C(=S)N3CCOCC3)cc2)cc1 | – | -21.7%
COc1ccc(C2/C(=C(/O)c3ccc4c(c3)CC(C)O4)C(=O)C(=O)N2Cc2ccncc2)cc1 (configuration not stated) | – | -0.196%
NS(=O)(=O)c1ccc(NC(=S)NC(=O)c2cccnc2)cc1 | – | -95.1%
O=C(Nc1ccccc1)c1nnsc1S(=O)(=O)c1ccc(Cl)cc1 | 11.2 µM (active) | –
O=C(O)COc1nsnc1N1CCOCC1 | – | 18.9%
COc1ccc(C(=O)Nc2ccccc2C(=O)N2CCN(c3ccccc3)CC2)cc1 | – | 5.69%
COc1ccc(N(Cc2cc3cc(OC)ccc3[nH]c2=O)S(C)(=O)=O)cc1 | – | -8.56%
CCCn1c(SCC(N)=O)nnc1C(C)C | – | 10.5%
CCOc1cc2[nH]c(=S)n(CCN3CCCCC3C)c(=O)c2cc1OCC (configuration not stated) | – | -4.39%
CC(C)=CCc1c(O)c(CC=C(C)C)c2occ(-c3ccc(O)cc3)c(=O)c2c1O | – | -6.29%
CCN(CC(=O)N1CCCC1)S(=O)(=O)c1ccc(F)cc1 | – | 4.81%
O=C1C(=O)N(CCCO)C(c2ccccc2)/C1=C(\O)c1ccc(Br)cc1 (configuration not stated) | – | 6.17%
CC(C)Sc1nnc([C@H](Cc2ccccc2)NC(=O)OC(C)(C)C)o1 | 50.1 µM (active) | –
O=S(=O)(c1ccc(Cl)cc1)c1nc(-c2ccco2)oc1N1CCCCC1 | – | -3.63%
COC(=O)c1ccc(CNC(=O)c2ccc3oc(C(C)C)nc3c2)cc1 | – | 14.1%
Nc1nc(NCc2ccccc2)n(-c2ccccc2)n1 | – | 16.4%
N#Cc1c(C(F)(F)F)cc(-c2ccc(Cl)cc2)nc1SCC(=O)O | – | 7.84%
CCCCN=C1N/C(=C\c2ccco2)C(=O)N1c1ccccc1 | 56.2 µM (active) | –
OCCN1CCN(c2nnc(-c3ccccc3)c3ccccc23)CC1 | – | 21.7%
CCCCN1C(=O)/C(=C2/Sc3ccc(Cl)cc3N2CC)SC1=S | – | 3.35%
CC1(C)Cc2ccccc2-c2[nH]c(=S)[nH]c(=O)c21 | – | 2.54%
Cc1ccc(NN=Nc2nc3c([nH]2)c(=O)n(C)c(=O)n3C)cc1 | 25.1 µM (active) | –
NS(=O)(=O)c1ccc(NC(=S)N2CCCC2)cc1 | – | 13.2%
COC(=O)CN1C(=O)[C@H]2[C@@H](C3CC3)N3C(=O)CN(Cc4ccc(-c5ccccc5)cc4)C(=O)[C@@]3(Cc3ccccc3)[C@H]2C1=O | – | 13%

SMILES | Potency | largest response in the series, negative = inhibition
c1csc(-c2cn3c(n2)SCC3)c1 | 79.4 µM (active) | –
CSc1ncccc1C(=O)Nc1ccc(C)cn1 | – | 10.7%
COc1ccc(C(=O)CC(=O)C(=O)Nc2cc([N+](=O)[O-])ccc2OC)cc1 | – | 1.31%
CC1CCN(S(=O)(=O)c2ccc(NC(=O)C3CC(=O)N(c4ccccc4)C3)cc2)CC1 (configuration not stated) | – | 6.28%
COc1ccc(CN2CCN(C(=O)CCC(=O)Nc3nnc(C(C)C)s3)CC2)cc1F | – | 17.5%
COc1ccc(-c2nn(-c3ccccc3)cc2/C=C2/SC(=S)N(CCCC(=O)O)C2=O)c(C)c1 | 56.2 µM (active) | –
O=C(NCc1ccccc1)C(c1ccco1)N(C(=O)c1csnn1)c1ccccc1F (configuration not stated) | – | 11.4%
COc1ccc(Cl)cc1-n1c(=S)sc2c(=O)n(-c3ccc(F)cc3)c(SCC(=O)O)nc21 | 14.1 µM (active) | –
O=C(CN1CCCCCC1)Nc1c(Cl)cc(Cl)cc1Cl | – | 6.16%
COc1ccc(NC(=O)CSc2ccc(-c3ccco3)nn2)c(OC)c1 | – | -27.4%
O=C(NC(c1ccccc1)c1ccccc1)N1CCN(CCO)CC1 | – | 5.46%
O=C(N/N=C/c1ccoc1)c1ccc(Cl)cc1Cl | – | 5.37%
CC(=O)c1c(C)[nH]c(=S)c(C#N)c1-c1ccc(F)cc1 | 44.7 µM (active) | –
CCC(CC)c1nnc(NC(=O)c2nn(C)c(=O)c3ccccc23)s1 | – | 10.8%
C=CCn1c(SCc2csc(C)n2)nc2scc(-c3ccc(C)o3)c2c1=O | 11.2 µM (active) | –
S=c1[nH]nc(-c2cccnc2)n1/N=C/C(Cl)=C\c1ccccc1 | – | -12.9%
CNc1nc(-c2ccccc2)cc(-c2ccccc2)n1 | – | -1.57%
CCOc1ccc(C(c2c(C)[nH][nH]c2=O)c2c(C)[nH][nH]c2=O)cc1OCC | – | 2.34%
O=C(c1ccccc1F)N(Cc1ccccc1)Cc1ccccc1 | – | 9.85%
NS(=O)(=O)c1ccc(CCNC(=O)Nc2ccc(Cl)cc2)cc1 | – | 7.27%
Cc1ccc(CSCC2Nc3ccc(C(=O)N4CCN(c5ccc(F)cc5)CC4)cc3NC2=O)cc1 (configuration not stated) | 50.1 µM (active) | –
COc1ccc(CCN2CC(C(=O)NCCN3CCNC3=O)CCC2=O)cc1 (configuration not stated) | – | 19%
